A collection of fitness landscapes (doi:10.1016/j.celrep.2020.107928)
Over roughly 81,000 sequences, “one-hybrid fitness for binding NBS DNA” has its median near -0.1; the highest 2% begin near 0.36. For the sample, the highest values were picked, then their nearest neighbours and some sequences at random.

B1: Caulobacter ParB omega fusion; a variant is named by its letters at X, in order, B8GW30 (parent)
chain: MESVVVGEPGMSEGRRGLGRGLSALLGEVDAAPAQAPGEQLGGSREAPIEILQRNPDQPRRTFREEDLEDLSNSIREKGVLQPILVRPSPDTAGEYQIVAGERAWRAAQRAGLKTVPIMVRELDDLAVLEIGIIENVQRADLNVLEEALSYKVLMEKFERTQENIAQTIGKSXSHVANXMRLLXLPDEVQSYLVSGELTAXHARAIAAAADPVALAKQIIEGGLSVRETEALARKAPNLSAGKSKGGRPPRVKDTDTQALESDLSSVLGLDVSIDHRGSTGTLTITYATLEQLDDLCNRLTRGI

Variants of: B1
Assay: one-hybrid fitness for binding NBS DNA (the Noc-binding site; scaled: cognate 1, non-cognate 0); higher = stronger binding
Conditions: with NBS DNA site
How it was run: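 Fitness here means the log change in variant-to-wild-type read ratio between plasmids sequenced before and after selection. That scale was set so cognate equals 1 and non-cognate equals 0. The selection was a bacterial one-hybrid screen of Caulobacter ParB libraries, four specificity codons randomised, in E. coli USO carrying a HIS3 reporter with the site 19 bp from the promoter, grown 48 hours at 37°C on M9-minus-histidine with 0.1 mM IPTG and 5 mM 3-AT.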

one-hybrid fitness for binding NBS DNA, 0.212:
RKFH

one-hybrid fitness for binding NBS DNA, 0.3:
QMKF

one-hybrid fitness for binding NBS DNA, 0.99:
QYKR

one-hybrid fitness for binding NBS DNA, 0.671:
QRDT

one-hybrid fitness for binding NBS DNA, 0.562:
QTRM

one-hybrid fitness for binding NBS DNA, 0.643:
RKAT

one-hybrid fitness for binding NBS DNA, 0.37:
QKIR

one-hybrid fitness for binding NBS DNA, 0.673:
QLKT

one-hybrid fitness for binding NBS DNA, 0.699:
QSKT

one-hybrid fitness for binding NBS DNA, 0.208:
RTPR

one-hybrid fitness for binding NBS DNA, 0.789:
QRHT

one-hybrid fitness for binding NBS DNA, 0.589:
QRRM

one-hybrid fitness for binding NBS DNA, 0.336:
QSIR

one-hybrid fitness for binding NBS DNA, 0.391:
QKET

one-hybrid fitness for binding NBS DNA, 0.282:
RTDR
QMVS

one-hybrid fitness for binding NBS DNA, 0.277:
QMKP

one-hybrid fitness for binding NBS DNA, 0.381:
QYVR

one-hybrid fitness for binding NBS DNA, 0.354:
RTIR

one-hybrid fitness for binding NBS DNA, 0.313:
QMKD

one-hybrid fitness for binding NBS DNA, 0.778:
QCKT

one-hybrid fitness for binding NBS DNA, 0.379:
QHRM

one-hybrid fitness for binding NBS DNA, 0.405:
RCWR

one-hybrid fitness for binding NBS DNA, 0.522:
RTYR

one-hybrid fitness for binding NBS DNA, 0.322:
RRQN
QMKI
QRLM

one-hybrid fitness for binding NBS DNA, 0.25:
TRRA
QWKT

one-hybrid fitness for binding NBS DNA, 0.772:
QRST

one-hybrid fitness for binding NBS DNA, 0.254:
QRWM

one-hybrid fitness for binding NBS DNA, 0.53:
RTCR

one-hybrid fitness for binding NBS DNA, 0.434:
RKES

one-hybrid fitness for binding NBS DNA, 0.461:
RTLR

one-hybrid fitness for binding NBS DNA, 0.377:
RRQG

one-hybrid fitness for binding NBS DNA, 0.404:
RTWR

one-hybrid fitness for binding NBS DNA, ≤ 0.2:
STWN
SNPF
LHCS
CNGF
FEEV
LQET
RAIS
RARN
RADS
RANH
DPHT
NPRM
HYCF
GLER
NTPI
RRQD
RSQG
RRQP
RCQG
PGAA
NLQS
HATK
WPRM
LVQN
DLGR
GFTS
NYKR
QYVN
QYVP
EYKR
KYYF
SYTG
PAEC
TFLC
RTGP
RTRD
RPWR
WHGR
SVYC
DNYS
AQDG
RTNP
RTHM
RTCD
RTSC
RTSF
RTHG
RTCN
MTRH
GPMF
VYNT
NQFD
GLEG
DQKV
ATVV
THMM
RTQN
RTWP
RTLQ
RTWD
RTLH
RTQP
QGED
DAQE
GQLV
RKAG
RSFT
RPFT
RKAK
RKFD
ALQE
NTTI
VKDD
SFVF
WRVA
QRPN
QRIF
QPIR
QRID
QKIH
HKRE
TTVD
RYII
YVSR
VVAC
CQVS
GESL
PASE
TQWR
YKER
SGPG
RKEN
RSET
RKEP
RKED
RKEC
RSER
TPNM
GAKV
PFSN
GRHM
ESQL
SDYT
TGQV
AFRG
AFCR
QMQQ
TPAD
CAYF
LIRD
PIRV
QTYM
QPRM
QTDM
QKYM
QHQM
QCYM
QKDM
QHDM
IVMP
STQT
NHEL
TDNM
IHYS
RIDA
LSVV
TPRN
NHPC
LYSC
GAPG
PSHR
RVAG
YGRN
AHAS
QMDM
QSDM
QSYM
QMYM
PHEA
DNPI
QTEH
DRGT
NRHT
QPET
DRHT
NRGT
LHGL
SEHS
AWHA
AGPD
CCAY
GPLH
DGTS
DRNT
QWNT
QRWF
QRWG
DPRH
TCSP
EGGL
QSFQ
PGPS
LKHN
PPQT
VKFG
DVTN
LSWG
KASG
PNWS
ISHA
TEKA
DRCT
QKEH
TPVD
FWLS
STAF
DGKR
RSDQ
NRPR
VFEC
SCLN
QFST
NRST
DRQT
TYAY
MPCT
SIMW
VASM
GSLP
QIRP
QIRD
QIIS
RWRF
LTWA
KKKG
AEER
LDLK
AVEL
SLSN
QFYT
QFVT
QEKT

one-hybrid fitness for binding NBS DNA, 0.328:
QSVT

one-hybrid fitness for binding NBS DNA, 0.731:
QRLT

one-hybrid fitness for binding NBS DNA, 0.349:
QHIT

one-hybrid fitness for binding NBS DNA, 0.352:
QCET

one-hybrid fitness for binding NBS DNA, 0.271:
RTGH
QKPR

one-hybrid fitness for binding NBS DNA, 0.402:
QSRM

one-hybrid fitness for binding NBS DNA, 0.353:
QRYM

one-hybrid fitness for binding NBS DNA, 0.539:
QIRS

one-hybrid fitness for binding NBS DNA, 0.543:
QRPR

one-hybrid fitness for binding NBS DNA, 0.732:
QHKT

one-hybrid fitness for binding NBS DNA, 0.686:
QRIR

one-hybrid fitness for binding NBS DNA, 0.201:
QPKT

one-hybrid fitness for binding NBS DNA, 0.692:
QAKT

one-hybrid fitness for binding NBS DNA, 0.363:
QACT

one-hybrid fitness for binding NBS DNA, 0.564:
RARS

one-hybrid fitness for binding NBS DNA, 0.476:
QCIR

one-hybrid fitness for binding NBS DNA, 0.475:
RKER

one-hybrid fitness for binding NBS DNA, 0.27:
RSWR
QIYS

one-hybrid fitness for binding NBS DNA, 0.236:
QILT
QIVT

one-hybrid fitness for binding NBS DNA, 0.744:
RTNR
QRYT

one-hybrid fitness for binding NBS DNA, 0.447:
RRQH

one-hybrid fitness for binding NBS DNA, 0.215:
QMKE

one-hybrid fitness for binding NBS DNA, 0.818:
RTRR

one-hybrid fitness for binding NBS DNA, 0.437:
RKFT

one-hybrid fitness for binding NBS DNA, 0.296:
QAVT

one-hybrid fitness for binding NBS DNA, 0.327:
QHVT

one-hybrid fitness for binding NBS DNA, 0.631:
RTHR

one-hybrid fitness for binding NBS DNA, 0.283:
QMVQ
QIQT

one-hybrid fitness for binding NBS DNA, 0.253:
QSET

one-hybrid fitness for binding NBS DNA, 0.603:
QRET

one-hybrid fitness for binding NBS DNA, 0.417:
QMKQ

one-hybrid fitness for binding NBS DNA, 0.863:
QRRT

one-hybrid fitness for binding NBS DNA, 0.44:
QIRH

one-hybrid fitness for binding NBS DNA, 0.806:
QRCT

one-hybrid fitness for binding NBS DNA, 0.574:
QIKT

one-hybrid fitness for binding NBS DNA, 0.576:
RTSR

one-hybrid fitness for binding NBS DNA, 0.228:
RCQH

one-hybrid fitness for binding NBS DNA, 0.346:
QRRE

one-hybrid fitness for binding NBS DNA, 0.622:
RTGR

one-hybrid fitness for binding NBS DNA, 0.755:
QRQT

one-hybrid fitness for binding NBS DNA, 0.262:
RAWS
RTER

one-hybrid fitness for binding NBS DNA, 0.423:
RAYS
RCFT

one-hybrid fitness for binding NBS DNA, 0.822:
QRGT
QRNT

one-hybrid fitness for binding NBS DNA, 0.484:
RANS

one-hybrid fitness for binding NBS DNA, 0.668:
QMKS

one-hybrid fitness for binding NBS DNA, 0.4:
QMKN
QKRM

one-hybrid fitness for binding NBS DNA, 0.388:
QFKT

one-hybrid fitness for binding NBS DNA, 0.505:
QCRM

one-hybrid fitness for binding NBS DNA, 0.275:
QKES

one-hybrid fitness for binding NBS DNA, 0.309:
QFRT

one-hybrid fitness for binding NBS DNA, 0.237:
RQKV

one-hybrid fitness for binding NBS DNA, 0.45:
QMRM

one-hybrid fitness for binding NBS DNA, 0.707:
QRWT

one-hybrid fitness for binding NBS DNA, 0.439:
QTET

one-hybrid fitness for binding NBS DNA, 0.69:
RRQS

one-hybrid fitness for binding NBS DNA, 0.306:
RARH

one-hybrid fitness for binding NBS DNA, 0.276:
QLVT

one-hybrid fitness for binding NBS DNA, 0.528:
RKET

one-hybrid fitness for binding NBS DNA, 0.559:
QMKH

one-hybrid fitness for binding NBS DNA, 0.575:
RTQR
